Source: PubChem BioAssay (The Scripps Research Institute Molecular Screening Center)
This is a sample that favours compounds with a hit; in the whole collection about 2% have one here.
LEDGF integ inh – blocks HIV-1 LEDGF/p75-dependent DNA integration | hit rate 0.64% among 370,000 | inhibition, % at 3.7 µM | TR-FRET IN-LEDGF/p75 DNA integration, Eu/Cy5;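 active = inhibition above the screen-wide mean plus 3 SD, cut at about 13% in these data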;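 note: signal is the Cy5 over europium emission ratio at 671 and 618 nm; 0% = plate median of compound wells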
TCR-CD3 inh – human TCR-CD3 binding inhibition; TAMRA-labeled TCR probe fluorescence, biochemical; inhibition, % at 9.4 µM; hit rate 0.37% among 360,000; AID 651800;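 note: recombinant mutant TCR 2C K166C tagged with TAMRA read by polarization; 0% = receptor in buffer alone and 100% = receptor with positive control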
MBD2 DNA inh – blocks human MBD2 binding to methylated DNA. Q9UBB5. TR-FRET, MBD2 binding to methylated oligonucleotide. inhibition, % at 4.4 µM. hit rate 0.31% among 370,000. AID 686964; in the data active = inhibition above about 13%
Target sequence (Q9UBB5 whole entry, looked up): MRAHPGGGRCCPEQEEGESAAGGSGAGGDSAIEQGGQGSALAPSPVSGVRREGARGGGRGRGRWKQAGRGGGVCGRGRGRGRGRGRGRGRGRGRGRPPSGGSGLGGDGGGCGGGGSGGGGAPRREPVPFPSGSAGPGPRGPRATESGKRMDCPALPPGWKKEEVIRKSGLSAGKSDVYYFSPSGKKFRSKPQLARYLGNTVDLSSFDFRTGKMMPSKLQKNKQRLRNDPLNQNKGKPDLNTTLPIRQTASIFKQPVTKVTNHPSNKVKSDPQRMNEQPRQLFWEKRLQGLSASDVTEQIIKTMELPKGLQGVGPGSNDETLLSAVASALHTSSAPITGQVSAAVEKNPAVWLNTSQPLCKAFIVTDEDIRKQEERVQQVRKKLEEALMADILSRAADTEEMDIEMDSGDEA
Rin1-Abl PPI inh – human Rin1-Abl interaction inhibition. hit rate 0.4% among 360,000. AID 588664. P00519+Q13671. inhibition, % at 7.35 µM. TR-FRET Rin1/Abl binding, biochemical; in the data active = inhibition above about 5%, passing the limit was not always enough
UHRF1 binding – blocks human UHRF1 binding to methylated DNA; hit rate 0.75% among 370,000; inhibition, % at 4.4 µM; UHRF1 binding to methylated oligo, TR-FRET; Q96T88; in the data active = inhibition above about 21%;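 note: UHRF1 SRA domain binding a hemimethylated CpG hairpin DNA probe; 0% = median of test compound wells and 100% = reference inhibitor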
BSA probe FL – interferes with TAMRA-BSA probe, flagging TCR-CD3 hits. inhibition, % at 9.4 µM. hit rate 10% among 1,200. shares compounds with TCR-CD3 inh. TAMRA-labeled BSA probe fluorescence counterscreen; in the data active = inhibition above about 23%;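 note: 0% = buffer low control and 100% = reference high control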
TCR-CD3 inh conf – TCR-CD3 interaction inhibition, confirmation | TAMRA-labeled TCR probe fluorescence binding assay | inhibition, % at 9.4 µM | shares compounds with TCR-CD3 inh | AID 652036 | hit rate 48% among 1,200
* hit, by the source's call; nt = no result given. Cut-off read from the data, not from the text of the source, unless noted: active = inhibition above about 19%; inactive = the rest.

SMILES | LEDGF integ inh | TCR-CD3 inh | MBD2 DNA inh | Rin1-Abl PPI inh | UHRF1 binding | BSA probe FL | TCR-CD3 inh conf
CCOc1ccc(Br)cc1S(=O)(=O)Nc1ccc(C(=O)OCC(=O)Nc2ccc(C#N)cc2)cc1 | -6 | 33* | -1 | 0 | 3 | 26* | 34*
Cc1cc(C)c2c(N)c(C(=O)C(C)(C)C)sc2n1 | 1 | -6 | 5 | 0 | 9 | nt | nt
Cc1sc2nc(COC(=O)c3ccc(O)cc3)[nH]c(=O)c2c1C | 1 | -2 | 3 | -5 | -2 | nt | nt
Fc1cccc(F)c1/C=C/c1ccc2ccccc2n1 | -3 | 5 | 3 | 0 | 0 | nt | nt
Cc1cc(O)c(Sc2ncn[nH]2)cc1NS(=O)(=O)c1ccc(Cl)cc1 | 6 | 2 | -5 | 2 | 0 | nt | nt
COc1ccc(N2CC(C(=O)N/N=C/c3cc([N+](=O)[O-])ccc3O)CC2=O)cc1 (stereo not drawn) | -11 | 25* | -2 | -3 | 1 | -1 | 15
C/C=C(/C)C(=O)Nc1cccc(C2=NOC3(C2)C[C@H](C(N)=O)N(C(=O)c2ccc(Cl)cc2)C3)c1 (stereo partly drawn) | -1 | 1 | 2 | -2 | 0 | nt | nt
O=C(CC1SC(=O)NC1=O)Oc1ccc(/C=N/NC(=O)c2ccccc2O)cc1 (stereo not drawn) | 7 | 32* | 1 | -3 | 1 | -15 | 11
COc1ccc(C(=O)Nc2ccc(Cl)c(S(=O)(=O)Nc3ccccc3OC)c2)cc1 | -3 | 3 | 6 | 1 | -1 | nt | nt
C=CCn1c(SCc2ccccc2)nc2scc(-c3ccc(C)o3)c2c1=O | -5 | 4 | 7 | 0 | -1 | nt | nt
COc1ccc(N)c2c1C(=O)c1ccccc1C2=O | -3 | 4 | -9 | -21 | -14 | nt | nt
COc1ccc(OCc2cc(C(=O)NC(C)Cc3cccnc3)no2)c(Cl)c1 (stereo not drawn) | -3 | -9 | -6 | 4 | -2 | nt | nt
CC(C)(C)CCN1CCC[C@H](NC(=O)COc2ccc(F)c(Cl)c2)C1 | -4 | nt | 0 | nt | 3 | nt | nt
CCn1c(CSc2nc3ccccc3[nH]2)nc2cc(C(=O)O)ccc21 | -1 | 34* | 1 | 3 | 2 | 57* | 42*
Cc1ccc(NC(=O)C(C)OC(=O)c2ccc(NC(=O)CC#N)cc2)cc1S(=O)(=O)N1CCOCC1 (stereo not drawn) | 1 | 27* | 1 | -3 | 1 | -3 | 4
CC(C)C1O/C(=N/C(=O)Nc2ccc(Cl)c(Cl)c2)NC1=O (stereo not drawn) | 1 | 35* | -6 | 2 | 4 | 1 | 4
O=C(O)C1CCCC2CN3CCc4c([nH]c5ccccc45)C3C(O)C21 (stereo not drawn) | 5 | 27* | -3 | 3 | 0 | 3 | 3
O=C(NCCCN1CCOCC1)c1[nH]c(C(F)(F)F)nc1-c1ccccc1 | 1 | -2 | 2 | 4 | -1 | nt | nt
CCOC(=O)c1ccc(NC(=O)CSc2nc3sc(C(=O)O)c(C)c3c(=O)[nH]2)cc1 | 6 | 2 | -5 | -1 | 1 | nt | nt
O=C(CN1CCCCCC1)Nc1cc(C(F)(F)F)ccc1Cl | -1 | -4 | 0 | -2 | 1 | nt | nt
Cc1cc2cc(CNC(=O)c3ccco3)ccc2n1C | 13 | 31* | -7 | -4 | 0 | 4 | 8
CCNC(=O)C1CCCN(C(=O)c2cccs2)CC1 (stereo not drawn) | -3 | -10 | 0 | 2 | 1 | nt | nt
O=C(CSc1nc2ccccc2c(=O)[nH]1)c1ccc(O)c(O)c1 | 10 | 32* | 3 | -2 | 1 | -19 | 34*
C/C(=N\NC(=O)c1ccccc1O)c1cccc(NC(=O)c2ccccc2)c1 | -2 | 7 | -2 | 1 | -3 | nt | nt
CN(C)c1ccc(/C=C/c2ccc3ccccc3[n+]2C)cc1 | -11 | -10 | -8 | -45 | -20 | nt | nt
CCC(NC(=O)Nc1ccc(O)cc1)(C(F)(F)F)C(F)(F)F | 15* | 28* | -11 | 1 | 9 | 4 | 2
Cc1c(C(=O)OCC(=O)Nc2cccc(S(N)(=O)=O)c2)oc2c1ccc1ccccc12 | 2 | 25* | -3 | -2 | 0 | 3 | 5
COCCN(Cc1ccc(OC)cc1)c1c(C)nc2ccc(C(=O)NCCc3c[nH]c4ccccc34)cn12 | -2 | -1 | 1 | 3 | 4 | nt | nt
